Measured values published in the supplement of paper PMC6555819.

What was measured:
Assay in all cases: PBM binding z-score (relative to random genomic background probes); higher = stronger binding; sequences stand for … in GC…GCGATTGACAGCGTAGAATGAAGG
[1] = system: RARb homodimer (NR concentration 270 nM)
In short: (§1)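 Random background probes are the reference for binding z-scores. These scores derive from regression-normalized fluorescence on custom Agilent 4×180K protein-binding microarrays incubated 1 h with ligand-free nuclear receptor dimers. Binding was detected with antibodies against each partner (one per run).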

[2] = system: RARg:RXRa (NR concentration 270 nM, RXRa partner concentration 90 nM)
In short: as §1

[3] = system: RARg homodimer (NR concentration 270 nM)
In short: as §1

[4] = system: RXRa DBDmut IVT, anti-RXR (DBD mutation: RXRa K156A/R161A, NR concentration 90 nM)
In short: as §1

[5] = system: RXRa homodimer (NR concentration 180 nM)
In short: as §1

[6] = system: THRa:RXRa (NR concentration 90 nM, RXRa partner concentration 90 nM)
In short: as §1

[7] = system: THRa homodimer (NR concentration 90 nM)
In short: as §1

[8] = system: VDR homodimer (NR concentration 270 nM)
In short: as §1

| Sequence | PBM binding z-score [1] | PBM binding z-score [2] | PBM binding z-score [3] | PBM binding z-score [4] | PBM binding z-score [5] | PBM binding z-score [6] | PBM binding z-score [7] | PBM binding z-score [8] |
| --- | --- | --- | --- | --- | --- | --- | --- | --- |
| CGAACTATGTCATTGACAGGACAGTGAATAGTAA | 0.32 | 0.772 | 0.637 | 0.491 | 0.127 | 0.297 | -0.398 | 0.0338 |
| TCTGGTAGGTCAGTTGGTCAGCTAACGAGCTGCC | 2.92 | 3.09 | 3.99 | 0.902 | 1.37 | 0.644 | 0.0551 | 0.292 |
| CCTCGGAGGACAGCAGGTCAGAGCTGTCCGCTTT | 2.25 | 2.17 | 1.91 | -0.0565 | 0.242 | 1.74 | 0.123 | -0.273 |
| GGAACGCGGGCAAAGTTGATAGCATCTGTCGACG | -0.251 | 0.143 | 0.259 | 0.0126 | 0.126 | -0.6 | -1.04 | -0.471 |
| GGTTGTAGATCAAGGTTAAGAAAGACTAAGCTAA | 0.97 | 0.695 | 0.809 | 0.0764 | 0.901 | 1.53 | 0.54 | 0.584 |
| TCGAGTAGGTTACCAATGGGGCATTTAGCTTTCT | 0.597 | 1.09 | 0.384 | 0.219 | 0.324 | -0.0531 | -0.844 | -0.414 |
| CCTGCTAGGTCAATGGTCAGCAAAAGCAGCTCGC | 2.84 | 3.57 | 4.83 | 1.78 | 2.47 | 2.16 | 0.37 | 0.312 |
| TCAGACAGCTGAAGGTAACTCAGGTACGCAGTCG | -0.661 | -0.115 | -0.24 | 0.764 | 0.413 | 1.05 | -0.685 | -0.186 |
| CCTACTGGGCCAAAGGTAATTGATTCCAATGCTC | 0.00337 | 0.0107 | 0.0633 | -0.288 | 0.00386 | 0.0403 | -0.123 | -0.113 |
| CTACCAAGATGAACAAGGTCGTTGATTACTATTC | 1.24 | 0.579 | 0.551 | 1.52 | 0.837 | 1.77 | 1.54 | 2.53 |
| ATATATAGGTTAAGGGTCATTCAGGTTGGTTCGC | 4.27 | 4.98 | 4.04 | 2.17 | 6.8 | 3.86 | 2.03 | 4.9 |
| TCTCGGAGCACACGAAAGGTCAGAGCTCGACATC | 4.06 | 3.96 | 3.53 | 0.437 | 3.98 | 2.41 | -0.342 | -0.387 |
| GGAACGAGGGCATTCCAGTTGATAGCATGGCGAT | 0.706 | 1.1 | 1.38 | 3.25 | 0.797 | 3.1 | -0.0583 | 2.61 |
| TCATATAGGTAATACAGGTGAAAGTAGGCATCTA | 0.649 | 0.714 | 0.742 | 1.81 | 1.2 | 1.05 | 0.429 | 0.305 |
| CAAACTAGGTCACCGGAAGGTCAAGGTCCGCATG | 5.77 | 8.53 | 7.66 | 2.03 | 6.64 | 4.3 | 3.53 | 3.16 |
| ATCGAAAGGTCGATGGTGAGTATACCCACCCGAA | 1.45 | 3.25 | 3.01 | 0.438 | 3.21 | 1.26 | -0.577 | 0.213 |
| CCGACTGGGGCAAAGGTTACCTTACTCAGTACGA | 2.02 | 3.15 | 1.62 | 0.0718 | 3.54 | 2.12 | 0.802 | -0.495 |
| TATATTAGTTGAAGGGCAACCGACGAGTCCGTTT | 1.37 | 0.983 | 1.22 | 0.547 | 0.884 | 0.415 | -0.0239 | 1.91 |
| CTACCAAGGTGAACAAAGTCGTTGATTACTATTC | 0.608 | 0.623 | 0.808 | 0.695 | 0.378 | 1.69 | 0.927 | 0.24 |
| GAGACTGGGGCATCAGCAGGTTACCATAACTTAA | 1.46 | 0.941 | 0.703 | 0.142 | 0.509 | 1.3 | 0.361 | -0.0346 |
| ACTAGCAGGCTAAGTTTGGGTCACTCAAACAAAG | 1.72 | 0.94 | 0.818 | -0.349 | 0.549 | 2.37 | 0.936 | -0.0144 |
| ATATTTAGGTTACATCCGGGTCATTCAGGCTATG | 3.1 | 3.51 | 2.31 | 1.39 | 3.32 | 4.1 | 3.84 | 3.54 |
| CGAACTAGGTGAAGGACAGTGAATCTCCGCACGC | 0.454 | 0.04 | 0.23 | -0.281 | 0.265 | 0.232 | -0.201 | -0.373 |
| CCGACTCGGGCAGAAAGGTTACCATACCATCCGG | 1.59 | 1.41 | 1.02 | -0.246 | 1.6 | 1.01 | -0.699 | -0.0904 |
| TCTCGGAGGATACGAAGGTCAGAGCTTTCCAGAG | 2.95 | 1.93 | 2.03 | 0.133 | 1.65 | 1.57 | -0.156 | 0.224 |
| ACTATTAGTTGACTCAGGGCAACCGATACGACGC | 0.937 | 0.721 | 0.905 | 0.661 | 0.488 | 1.5 | 0.878 | 0.644 |
| ACTATTAGTTGAGAGGAGGGCAACCGATAGGTTG | 1.1 | 0.586 | 0.81 | 0.0671 | 0.396 | 1.32 | -0.435 | 0.461 |
| GCAGACAGGTGAAACGCAGGTCACTCAGGGTGGC | 3.35 | 5.21 | 2.47 | -0.32 | 2.43 | 3.6 | 0.663 | 0.199 |
| TCATATAGGTAAATGCTAGATGAAAGTCCGATCT | -0.248 | 0.314 | 0.454 | 1.15 | 0.617 | -0.0472 | -0.457 | 0.317 |
